Tau fibril ThT = blocks human tau fibril formation measured by thioflavin T; Potency, µM (titrated, usually from 57.4 µM), without a hit: at the highest dose activity, negative = inhibition, usual class: inhibitors; hit rate 2.1% among 270,000; recombinant tau K18 P301L, heparin-induced fibrillization, ThT fluorescence; AID 1460; further: potency means the concentration at half of the fitted maximal effect; nearly all actives have a fitted effect of over 55% in size
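Aggregation was driven by heparin (20 uM final) acting on recombinant tau […] bearing P301L in 100 mM sodium acetate pH 7; fibrils were detected with Thioflavin T.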
Tau fluor cs = counter-screen for tau fibril formation inhibitors; tau K18 P301L (four-repeat tau fragment) Alexa594 fluorescence, heparin fibrillization; Potency, µM (top dose mostly 57.7 µM), inactives show top-dose activity change, negative = decrease; hit rate 0.93% among 280,000; further: potency means the concentration at half of the fitted maximal effect; nearly all actives have a fitted effect of over 55% in size
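Human K18 P301L tau (15 uM unlabeled plus 0.24 uM Alexa 594-labeled, final) in 100 mM sodium acetate pH 7 was mixed with compound and 20 uM heparin and incubated 6 hr at 37 C.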
USP1-UAF1 inh = USP1/UAF1 (human) deubiquitinase inhibition; O94782; recombinant USP1/UAF1, Ub-Rhodamine cleavage fluorescence; Potency, µM (doses to about 57.1 µM), inactives show at the highest dose activity change, negative = inhibition, actives largely listed as inhibitors; hit rate 0.23% among 390,000; AID 743255; further: potency means the concentration at half of the fitted maximal effect; nearly all actives have a fitted effect of over 60% in size
Target sequence (O94782 whole entry, looked up): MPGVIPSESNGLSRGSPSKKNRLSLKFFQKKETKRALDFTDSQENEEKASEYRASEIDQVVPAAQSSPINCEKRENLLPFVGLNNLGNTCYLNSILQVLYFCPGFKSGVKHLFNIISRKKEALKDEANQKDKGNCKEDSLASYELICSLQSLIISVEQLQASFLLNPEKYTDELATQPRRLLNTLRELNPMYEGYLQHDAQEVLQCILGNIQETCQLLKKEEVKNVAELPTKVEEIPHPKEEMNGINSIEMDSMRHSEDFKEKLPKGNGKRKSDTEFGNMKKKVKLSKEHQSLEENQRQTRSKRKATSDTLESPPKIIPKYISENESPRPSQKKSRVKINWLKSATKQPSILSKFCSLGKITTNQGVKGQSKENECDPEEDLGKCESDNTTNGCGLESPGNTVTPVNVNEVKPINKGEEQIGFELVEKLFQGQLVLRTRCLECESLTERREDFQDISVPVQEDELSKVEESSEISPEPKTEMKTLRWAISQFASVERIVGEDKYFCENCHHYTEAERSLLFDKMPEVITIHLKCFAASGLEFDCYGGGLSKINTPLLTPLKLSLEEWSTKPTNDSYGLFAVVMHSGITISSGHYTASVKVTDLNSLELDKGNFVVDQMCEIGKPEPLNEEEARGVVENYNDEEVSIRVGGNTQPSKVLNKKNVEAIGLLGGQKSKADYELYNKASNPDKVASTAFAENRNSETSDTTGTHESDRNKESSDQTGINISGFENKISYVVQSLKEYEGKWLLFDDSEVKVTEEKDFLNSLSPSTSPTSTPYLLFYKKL
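1 nM enzyme complex + cpd, 15 min RT; start with Ub-Rho 150nM final; kinetic fluorescence ex 480/em 540, 6 reads q60 s. Buffer 50mM HEPES pH 7.8, 0.5mM EDTA, 0.1 mg/ml BSA, 1mM TCEP, 0.01% Tween-20.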
Coupling enz = counter-screen for Giardia aldolase inhibitors: coupling enzyme system | hit rate 0.67% among 290,000 | coupling enzyme system counterscreen, AmpLite Red fluorescence | activity change, negative = inhibition, % at 58.2 µM, hits read low; in the data active means activity change below about -30%
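Counterscreen of the coupled detection system alone, without aldolase: glyceraldehyde-3-phosphate coupling enzymes plus AmpLite Red readout. Compounds at 57.5 uM final, 10 min RT preincubation, 20 min RT reaction, fluorescence 525/598 nm.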
Tau fibril FP = tau fibrillization inhibition (FP) | K18 P301L tau heparin fibrillization, Alexa594 FP, 6 h | Potency, µM (titrated, usually from 57.7 µM), for the others: at the top dose activity, negative = inhibition, most hits filed as inhibitors | AID 1468 | hit rate 0.39% among 280,000; further: potency means the concentration at half of the fitted maximal effect; nearly all actives have a fitted effect of over 55% in size
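Steps: dispense K18 P301L tau (15 uM plus 0.24 uM Alexa 594 tracer, final) in pH 7 sodium acetate; add compound; add heparin (20 uM final); incubate 6 hr, 37 C; add ThT (30 uM final); after 1 hr ambient, read FP.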
Active calls of the source: *; ! = not confirmed by another sample; [ ] = remark or other dose. Only some compounds are listed: those with a hit (about 2.3% of all), similar ones and a draw of the others. Unless noted, the call rests on the fitted dose curve; in most records, active means well fitted curve in the direction sought with a large enough effect; inconclusive means small, poorly fitted or top-dose-only effect, or another doubt; inactive means no such curve, though single readings can be large; an effect the other way counts as inactive or inconclusive. On the % scale 0 is the no-effect control and ±100 the full control effect.

For N=C1/C(=C\c2ccc(OC(=O)c3ccco3)cc2)C(=O)N=C2SC(N3CCCCC3)=NN12 the results were USP1-UAF1 inh -4.5% and Coupling enz 5.6.
Cc1ccc(C)c(N2CCN(C(=O)c3cc(C)nc4c3c(C)nn4-c3ccccc3)CC2)c1 was read as Tau fibril ThT 0.9%, Tau fluor cs -1.2%, USP1-UAF1 inh -16.2% and Tau fibril FP -3.5%.
Screening CCCNC(=O)c1ccc(-c2nc(CS(=O)(=O)c3ccc(C)cc3)c(C)o2)cc1 returned Tau fibril ThT 5.8%, Tau fluor cs 3.0%, USP1-UAF1 inh inconclusive and Tau fibril FP 1.8%.
COc1cc2nc(-c3ccc(Br)o3)oc(=O)c2cc1OC was read as Tau fibril ThT inconclusive, Tau fluor cs -16.8%, USP1-UAF1 inh -2.6%, Coupling enz -39.8* and Tau fibril FP -5.7%.
For CCC(CC)C(=O)Nc1nnc(S(=O)(=O)N2CCc3ccccc32)s1 the results were Tau fibril ThT inconclusive, Tau fluor cs -25.9%, USP1-UAF1 inh -11.6%, Coupling enz -6.4 and Tau fibril FP 1.9%.
Screening O=C(Cn1ncc2ccsc2c1=O)N1CCN(c2ccc(Cl)cc2)CC1 returned Tau fibril ThT inconclusive, Tau fluor cs -13.5%, USP1-UAF1 inh -19.2% and Tau fibril FP 0.6%.
For CCc1ccc(S(=O)(=O)c2nnn3c2nc(Nc2ccc(F)cc2)c2cc(Cl)ccc23)cc1 the results were Tau fibril ThT -0.6%, Tau fluor cs inconclusive, USP1-UAF1 inh -19.6% and Tau fibril FP 14.1µM*.
For NCCS the results were Tau fibril ThT 15.8µM*, Tau fluor cs inconclusive, USP1-UAF1 inh inconclusive, Coupling enz 4.0 and Tau fibril FP inconclusive.
For CCNc1ccc(Br)cc(C(=O)/C=C/c2ccccc2Cl)c1=O the results were USP1-UAF1 inh 28.2µM*.
For COc1cc(NC2CCCCC2O)c2nc(-c3ccc(Cl)cc3)ccc2c1 (configuration not stated) the results were Tau fibril ThT inconclusive, Tau fluor cs inconclusive, USP1-UAF1 inh -25.7%, Coupling enz -31.0* and Tau fibril FP inconclusive.
Screening Oc1cc2c(cc1O)[C@H]1c3ccc(O)c(O)c3OC[C@@]1(O)C2 returned Tau fibril ThT 17.8µM*, Tau fluor cs inconclusive, USP1-UAF1 inh -23.5%, Coupling enz -9.8 and Tau fibril FP inconclusive.
Screening Cc1ccc(C)c(N2C(=O)N(C)c3ccccc3S2(=O)=O)c1 returned Tau fibril ThT -10.8%, Tau fluor cs -26.4%, USP1-UAF1 inh -18.6% and Tau fibril FP -9.0%.
Screening Cc1nn(-c2ccccc2)c(N2CCCC2)c1/C=C1\N=C(c2ccc(OC(C)C)cc2)OC1=O returned Tau fibril ThT 10µM*, Tau fluor cs -21.3%, USP1-UAF1 inh -27.7%, Coupling enz 0.0 and Tau fibril FP 9.6%.
Screening CCCCn1c(SCC(=O)NC(C)CC)nc2ccc(N3CCOCC3)cc2c1=O (configuration not stated) returned Tau fibril ThT inconclusive, Tau fluor cs inconclusive, USP1-UAF1 inh -16.8%, Coupling enz -36.0* and Tau fibril FP -7.7%.
Nc1nc(O)c(N=Nc2ccc(S(N)(=O)=O)cc2)c(=O)[nH]1 was read as USP1-UAF1 inh -19.7% and Coupling enz -0.5.
CCOc1ccc(N/C=C/C(=O)c2ccc3ccccc3c2)c([N+](=O)[O-])c1 was read as Tau fibril ThT 1.12µM*, Tau fluor cs inconclusive, USP1-UAF1 inh -5.5%, Coupling enz 0.5 and Tau fibril FP 2.3%.
C=CCNC1=C(Cl)C(=O)c2ccccc2C1=O was read as Tau fibril ThT 0.9%, Tau fluor cs 6.7%, USP1-UAF1 inh inconclusive, Coupling enz -35.2* and Tau fibril FP 2.0%.
COc1ccc(S(=O)(=O)Nc2ccc3c(c2)OCO3)cc1 was read as Tau fibril ThT -13.8%, Tau fluor cs -17.7%, USP1-UAF1 inh -0.8%, Coupling enz -0.4 and Tau fibril FP inconclusive.
Screening COc1ccc(C(=O)NCCSc2c[nH]c3ccccc23)cc1OC returned Tau fibril ThT inconclusive, Tau fluor cs inconclusive, USP1-UAF1 inh 3.2% and Tau fibril FP 2.9%.
`CN(C)c1ccc(CN(Cc2ccco2)C(=O)COc2ccc(F)cc2)cc1` gave Tau fibril ThT inconclusive, Tau fluor cs inconclusive, USP1-UAF1 inh -26.4% and Tau fibril FP 4.7%.
Screening COc1cccc(CNS(=O)(=O)c2ccc(S(=O)(=O)N3CCCC3)cc2)c1 returned Tau fibril ThT -0.2%, Tau fluor cs 3.7%, USP1-UAF1 inh 2.2%, Coupling enz -53.4* and Tau fibril FP 10.2%.
For Cc1ccc(C)n1-c1ccc(N(C)C)cc1 the results were Tau fibril ThT 12.6µM*, Tau fluor cs inconclusive, USP1-UAF1 inh inconclusive, Coupling enz -30.3* and Tau fibril FP inconclusive.
Screening Cc1nn(C(C)C(=O)NCc2cccc(F)c2)c(=O)c2c1sc1ccccc12 (configuration not stated) returned Tau fibril ThT -7.7%, Tau fluor cs -16.6%, USP1-UAF1 inh -18.5% and Tau fibril FP 2.4%.
Screening CCOc1ccc(CNC(=O)Cn2ccc3cc(S(=O)(=O)N4CCCCC4)ccc32)cc1 returned Tau fibril ThT 7.5%, Tau fluor cs -21.7%, USP1-UAF1 inh -2.0% and Tau fibril FP 2.7%.
For COc1ccc2cc(/C=C3\SC(=S)NC3=O)c(N3CCOCC3)nc2c1 the results were Tau fibril ThT 15.8µM*, Tau fluor cs -23.9%, USP1-UAF1 inh -19.5%, Coupling enz 10.3 and Tau fibril FP 3.9%.
For Cc1cccc(N=Nc2c(C)c(C#N)c(O)[nH]c2=O)c1 the results were Tau fibril ThT 1.12µM*, Tau fluor cs -20.1%, USP1-UAF1 inh inconclusive, Coupling enz 3.3 and Tau fibril FP 1.7%.
Screening CC(C)COc1ccc(-c2nn(-c3ccccc3)cc2C(=O)Nc2nccs2)cc1 returned Tau fibril ThT 14.8%, Tau fluor cs inconclusive, USP1-UAF1 inh -26.1%, Coupling enz -6.6 and Tau fibril FP 14.1µM*.
C[C@H]1CC[C@H]2C(=O)N3[C@H](c4ccc(Br)cc4)[C@@H](C)CC[C@H]3C(=O)N2[C@@H]1c1ccc(Br)cc1 was read as Tau fibril ThT -7.7%[11.5 µM], Tau fluor cs -5.7%[11.6 µM], Coupling enz 2.7 and Tau fibril FP -3.9%[11.6 µM].
`Cn1c(=O)n(C)c2cc(N3CCCCC3)c(NC(=O)c3c(F)cccc3F)cc21` gave Tau fibril ThT inconclusive, Tau fluor cs -24.6%, USP1-UAF1 inh -18.2% and Tau fibril FP 0.3%.

High-throughput results from PubChem BioAssay.
